Hits are enriched below; roughly 1.1% of the tested compounds scored in any of these assays.
OPRM1-OPRD1 inv: inverse agonists of human mu-delta opioid receptor heterodimerization. P35372+P41143. cell-based MOR-DOR heterodimer luminescence, inverse agonism. inhibition, % at 9.3 µM. 340,000 tested, 0.21% active. AID 504357; in the data active means inhibition above about 22%, passing the limit was not always enough;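 further: 0% = cells with DMSO and 100% = wells without cells with DMSO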
HTR5A inv ctr: inverse agonist of human HTR5A in OPRM1-OPRD1 counter-screen. 340,000 tested, 0.083% active. HTR5A cell line, luminescence, inverse agonism. P47898. inhibition, % at 9.3 µM; in the data active means inhibition mostly above about 23%, no sharp cut-off; inactive means mostly below about 18%;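 further: 0% = cells with DMSO and 100% = no-cell wells with DMSO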
HTR5A ag: activates human HTR5A in OPRM1-OPRD1 agonist counter-screen | P47898 | HTR5A agonist assay, luminescence, cell-based | activation, % at 9.3 µM | 340,000 tested, 0.61% active | AID 504692; in the data active means activation mostly above about 9.5%, no sharp cut-off; inactive means mostly below about 7.6%;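 further: 0% = cells with vehicle only and 100% = reference agonist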
MOR-DOR ag: agonists of human mu-delta opioid receptor heterodimerization | cells, OPRM1-OPRD1 heterodimerization, luminescence | activation, % at 9.3 µM | 340,000 tested, 0.3% active; in the data active means activation above about 18%;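 further: 0% = vehicle-treated cells and 100% = reference agonist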
Starred values were filed as active, the others as inactive; i = inactive.

SMILES	OPRM1-OPRD1 inv	HTR5A inv ctr	HTR5A ag	MOR-DOR ag
O/C(=C\c1ccc2ccccc2n1)c1ccncc1	14	-9	0	-2
O=C(CCn1c(=S)[nH]c2ccccc2c1=O)N1CCCCC1	13	-35	9.4*	-2
COc1cc(CNCCc2c[nH]c3ccccc23)ccc1OCc1ccccc1F	6	2	-3	-1
Nc1nonc1-n1nnc(C(=O)N/N=C/c2cccc(Cl)c2)c1-c1ccc2c(c1)OCO2	8	16	10*	-2
COc1ccc2ccccc2c1/C=N/NC(=O)c1sc(N)c(C#N)c1C	-129	-39	8	24*
O=C(CCN1C(=O)[C@@H]2Cc3ccccc3CN2C1=O)N[C@H](Cc1ccccc1)C(=O)O	8	-13	-3	-2
O=S(=O)(Nc1cccc(-c2nc3cccnc3s2)c1)c1ccc2c(c1)OCCO2	-12	2	13*	2
Nc1cc(=O)nc(SCC(=O)N(C2CCCCC2)C2CCCCC2)n1-c1ccccc1	-17	-12	13*	3
CCN1C(=O)[C@H]2[C@@H](c3ccc(-c4ccc(F)cc4)c(OC)c3)N[C@@](Cc3ccccc3)(C(=O)OC)[C@H]2C1=O	4	12	0	-1
CC1(c2ccc3noc(-c4cccc(F)c4)c3c2)OCCO1	-61	-26	11*	13
Cc1[nH]c2ccc(-c3nnc(SCC(=O)c4ccccc4F)o3)cc2c1C	-12	-3	12*	2
COc1ccc(C(=O)/C(=C\c2ccco2)N2C=CC=CC2=C(C#N)C#N)cc1	33*	7	-3	-5
Cc1ccc(OCC(=O)N2CCN(c3nnc(-c4ccccc4)c4ccccc34)CC2)cc1	-1	4	9.0*	0
CCCc1nnc(NC(=O)CCC(=O)N2CCCCC2CC)s1 (stereo not given)	12	-15	9.9*	-2
COc1ccc2ccccc2c1CNC(C)c1ccccc1 (stereo not given)	14	-6	2	-3
O=C(Nc1ccc(N2CCCCC2)c(C(=O)O)c1)c1ccco1	-12	-22	10*	2
COCCOC(=O)c1c(C)n(C)c2ccc(OC(=O)c3c(OC)cccc3OC)cc12	8	-40	11*	-2
O=C1N/C(=C\c2ccc(O)cc2)C(=O)c2ccccc21	-33	18	12*	6
O=C(CNc1ccc(Br)cc1)c1ccccc1	13	-18	1	-3
CCOc1cc(C(=O)O/N=C(\N)c2ccc([N+](=O)[O-])cc2)cc(OCC)c1OCC	-55	-41	13*	11
CCc1cc2c(COC(=O)c3cccc(NS(C)(=O)=O)c3)cc(=O)oc2cc1O	-86	-16	12*	10
Cc1cc(-c2ccccc2)nc(N/N=C/c2ccc(O)cc2)n1	-2	-19	3	0
COc1cc(C(=O)O/N=C(\N)c2ccc([N+](=O)[O-])cc2)cc(OC)c1OC	-74	-11	4	10
Clc1ccccc1CSc1cc2c(nn1)-c1ccccc1CC2	-11	-1	-4	2
CCCc1nc2ccc(NC(=O)c3cccs3)cc2c(=O)n1Cc1ccc(Cl)cc1	5	-9	4	-1
SMILES	OPRM1-OPRD1 inv	HTR5A inv ctr	HTR5A ag	MOR-DOR ag
CCOC(=O)C1=C(O)/C(=C/c2ccc(CNC(=O)C(=O)Nc3ccc(C)cc3)o2)N=C1C	-2	-6	14*	0
Cc1cccc(Nc2nc(CC(=O)O)cs2)c1	1	5	11*	0
CCCCCCSc1ccc([C@@H]2[C@H]3C(=O)N(CC)C(=O)[C@H]3[C@]3(C(=O)OC)CCCN23)cc1	19	1	4	-3
O=C(CCCn1c(SCC(=O)c2ccc(Cl)cc2)nc2ccccc2c1=O)NCc1ccco1	8	5	0	-2
COc1c(Cl)cc(Cl)cc1/C=N/NC(=O)c1nnn(-c2nonc2N)c1CN1CCC(C)CC1	-12	-19	11*	2
NC(CSC(c1ccccc1)(c1ccccc1)c1cccc2ccccc12)C(=O)O (stereo not given)	-92	-21	5	21*
S=C(Nc1ccccc1Cl)NC1CCN(Cc2ccccc2)CC1	-10	-22	1	2
Cc1ccc(N=c2c([N+](=O)[O-])nn(-c3ccccc3)n2O)c(C)c1	-37	-15	11*	7
Cn1c2ccccc2c(=O)c2c(=O)n(C3CCCCC3)c(-c3ccco3)nc21	21	-48	13*	-4
CC1=C/C(=N\OS(=O)(=O)c2ccccc2)C(C(C)C)=CC1=O	i	-17	20*	186*
CC(C)CC1(C)NC(=O)N(CC(=O)N2C(C)CCCC2C)C1=O (stereo not given)	8	3	13*	-2
Cc1c(NC(=S)/C=C2\N(C)c3ccccc3C2(C)C)c(=O)n(-c2ccccc2)n1C	12	-26	2	-2
Cn1c(-c2ccccc2)c(C(=O)CCl)c2ccccc21	-233	-123	44*	42*
COc1ccc2[nH]c3c(=O)n4c(nc3c2c1)SCC4	3	1	0	0
CC(C)CSc1nc2c(c(=O)[nH]c(=O)n2C)n1CC(O)COc1cccc2ccccc12 (stereo not given)	-32	-29	13*	6
Cc1occc1C(=O)N1CCCC(N2CCN(c3cccc(Cl)c3)CC2)C1 (stereo not given)	13	-15	6	-3
Fc1cccc(Cl)c1CSC1=NCCS1	-17	-12	2	2
CCN(CC(=O)NCc1ccc(Cl)cc1)C(=O)COc1cccc(Cl)c1	11	0	0	-2
CCOc1ccccc1NC(=S)N1C2CCC1CC(NC(=O)NC13CC4CC(CC(C4)C1)C3)C2 (stereo not given)	6	-9	2	-1
Cc1ccc(-n2c(C)nn(CCOc3ccccc3)c2=O)cc1	13	-5	2	-3
COc1cc(/C=N\NC(=O)c2ccc(-c3ccccc3)cc2)ccc1OCC(N)=O	-107	-36	11*	20*
CCC(=O)N1CCc2cc(S(=O)(=O)NCCC(=O)NCc3ccccc3OC)ccc21	9	-5	11*	-2
COC(=O)c1ccc(NC(=S)N2CCCC2)cc1	11	-22	5	-2
Cc1ccc(S(=O)(=O)N/N=C\c2ccc3c(c2)OCO3)c(C)c1	-13	-10	11*	3
CCCCc1ccc(NC(=S)N2CCCC2)cc1	12	-45	12*	-2
SMILES	OPRM1-OPRD1 inv	HTR5A inv ctr	HTR5A ag	MOR-DOR ag
COc1ccc(-c2cc(C(=O)N3CCCCCC3)c3ccccc3n2)cc1	-29	-4	0	4
CC1CCN(Cc2c(C(=O)N/N=C/c3cc(Cl)ccc3O)nnn2-c2nonc2N)CC1	-26	0	0	5
O=C(CN1C(=O)NC2(CCCCCC2)C1=O)c1ccc(Cl)cc1	-16	-4	0	4
O=C1c2cc([N+](=O)[O-])ccc2-c2cc(Cl)c(NC(=O)C(F)(F)F)cc21	1	11	-3	0
O=C(N/N=C/C1C(c2ccccc2)C1(Cl)Cl)c1cccc(Br)c1 (stereo not given)	5	-7	11*	-1
COc1ccc(CNC(=O)COC(=O)c2c(NC(C)=O)sc(C)c2C)cc1	0	-10	14*	0
Cc1ccc(Cn2ccsc2=NC(=O)COC(=O)c2ccc(NC(=O)CC#N)cc2)cc1	12	-9	1	-3
